From PubChem
PP1 inh – blocks human PP1-alpha phosphatase, a PP5 counter-screen; P62136; purified PP1alpha, OMFP fluorescence; inhibition, % at 6.7 µM; hit rate 0.9% among 320,000;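 active = inhibition above the mean inhibition of all tested compounds plus 3 SD, computed separately for each screening campaign, cut at about 15% in these data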
PREPL inh – inhibits the human prolyl oligopeptidase-like enzyme | recombinant PREPL, fluorescence polarization activity-based probe | hit rate 0.68% among 320,000 | Q4J6C6 | AID 2751 | inhibition, % at 5.96 µM; in the data active = inhibition above about 43%;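 also: 0% = enzyme with DMSO and 100% = wells lacking enzyme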
TMEM16A inh – blocks the mouse calcium-activated chloride channel TMEM16A | normalized B-score (activity score, 25-100; higher = stronger inhibition) at 10 µM | hit rate 1.2% among 310,000 | HEK293 TMEM16A/YFP iodide influx fluorescence, ionomycin;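 active = ratio plate-corrected score three or more library SD toward inhibition, starting fluorescence score within five deviations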;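 also: score derived from kinetic fluorescence span divided by baseline fluorescence per well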
DNA FID counter – fluorescent intercalator displacement, NS3 helicase counter-screen. DNA fluorescent intercalator displacement, fluorescence. inhibition, % at 7.9 µM. hit rate 0.17% among 290,000; in the data active = inhibition above about 37%;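 also: 0% = vehicle and 100% = reference compound; higher means more ethidium bromide displaced from hairpin DNA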
TMEM16A act – activates or potentiates the mouse TMEM16A chloride channel. Q8BHY3. HEK293 TMEM16A/YFP-H148Q/I152L, iodide quench fluorescence; hits give low values. B-score at 10 µM. hit rate 0.3% among 340,000. AID 623877;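 active = fluorescence-ratio B-score plate-corrected deviation score at least 3 library SD below zero, with starting fluorescence score within 5 deviations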;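 also: channel opened by trigger with iodide after compound preincubation; score built on the fluorescence ratio of max minus min over baseline; more negative score means more quench and so TMEM16A activation or potentiation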
PP5 inh – inhibitors of human protein phosphatase 5 (PP5); P53041; purified PP5c, OMFP substrate fluorescence; inhibition, % at 6.7 µM; hit rate 0.18% among 320,000; AID 1987;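 active = inhibition above the campaign's mean inhibition across all tested compounds plus 3 SD, cut at about 9.5% in these data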;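 also: 0% = DMSO only and 100% = 100 µM cantharidin control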
Target sequence (P53041 whole entry, looked up): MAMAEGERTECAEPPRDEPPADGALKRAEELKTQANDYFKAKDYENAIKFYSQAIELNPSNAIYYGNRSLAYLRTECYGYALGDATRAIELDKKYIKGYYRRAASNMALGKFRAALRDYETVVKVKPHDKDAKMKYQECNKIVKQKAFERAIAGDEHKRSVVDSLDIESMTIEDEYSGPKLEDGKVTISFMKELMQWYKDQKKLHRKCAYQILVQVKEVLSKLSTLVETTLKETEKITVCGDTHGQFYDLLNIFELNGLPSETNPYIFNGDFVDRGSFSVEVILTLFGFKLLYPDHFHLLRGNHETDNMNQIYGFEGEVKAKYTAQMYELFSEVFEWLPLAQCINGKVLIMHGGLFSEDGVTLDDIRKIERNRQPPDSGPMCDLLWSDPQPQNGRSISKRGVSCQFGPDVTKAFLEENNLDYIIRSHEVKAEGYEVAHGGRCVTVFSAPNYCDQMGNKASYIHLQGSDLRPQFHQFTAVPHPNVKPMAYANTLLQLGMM
Numbers without * were called inactive. Compounds with a hit are over-represented: about 2.7% of the library has one in this group of screens.

O=C(Cn1nc(-c2ccccc2Cl)ccc1=O)Nc1ccc(Br)cc1 was read as PP1 inh 1.5, PREPL inh -30.8, TMEM16A inh inactive, DNA FID counter -8.7, TMEM16A act -30.1* and PP5 inh 4.2.
For CC(C)C[C@H](NC(=O)c1nc[nH]c1C(=O)NC1CCN(C(=O)OC(C)(C)C)CC1)C(=O)OC(C)(C)C the results were PP1 inh 6.8, PREPL inh 1.4, TMEM16A inh inactive, DNA FID counter -39.5, TMEM16A act inactive and PP5 inh 7.0.
Screening Cc1ccc(-n2nc(C(=O)c3ccccc3)n3c(=O)c(Cc4ccccc4)nnc23)cc1 returned PP1 inh 16.8*, PREPL inh -0.4, TMEM16A inh inactive, DNA FID counter -3.4, TMEM16A act inactive and PP5 inh 0.8.
`Cc1cc(F)ccc1NC(=O)c1cc(S(=O)(=O)N2CCc3ccccc32)cn1C` gave PP1 inh 1.9, PREPL inh -33.2, TMEM16A inh inactive, DNA FID counter -28.2, TMEM16A act inactive and PP5 inh 3.7.
`O=C(O)c1cc2ccccc2cc1Nc1ccccc1` gave PP1 inh 10.2, PREPL inh 12.1, TMEM16A inh inactive, DNA FID counter -18.7, TMEM16A act inactive and PP5 inh 1.7.
Screening Nc1ccn(Cc2ccccc2)n1 returned PP1 inh -1.8, PREPL inh -7.1, TMEM16A inh inactive, DNA FID counter -3.1, TMEM16A act inactive and PP5 inh -2.2.
Screening S=C(NNc1ccnc2cc(Cl)ccc12)Nc1ccccc1Cl returned PP1 inh 6.0, PREPL inh 19.4, TMEM16A inh 25*, DNA FID counter -1.9, TMEM16A act inactive and PP5 inh 3.4.
For Cc1c(C(=O)Nc2nc3ccccc3[nH]2)oc2ccc(Br)cc12 the results were PP1 inh 3.3, PREPL inh 16.2, TMEM16A inh inactive, DNA FID counter 3.7, TMEM16A act -4.62* and PP5 inh 0.2.
`CCOc1ccc(NC(=O)COC(=O)CC2CC3CCC2C3)cc1` (stereo unspecified) gave PREPL inh 0.6 and TMEM16A act inactive.
Screening O=C(N/N=C/c1cc([N+](=O)[O-])ccc1N1CCCCCC1)c1ccccn1 returned PP1 inh 0.3, PREPL inh 6.7, TMEM16A inh inactive, DNA FID counter 2.9, TMEM16A act inactive and PP5 inh 1.7.
C#CCOCCOCCOCCNc1nc(N2CCN(C(=O)[C@H](CCCCN)n3cc([C@@H](N)C(C)CC)nn3)CC2)nc(N2CCN(C(=O)[C@H](Cc3ccc(O)cc3)n3cc([C@@H](N)CC(C)C)nn3)CC2)n1 (stereo partly specified) was read as PP1 inh 7.7, PREPL inh 18.8, TMEM16A inh inactive, DNA FID counter 49.1*, TMEM16A act inactive and PP5 inh -4.9.
`CC(OC(=O)c1nn(C(C)C)c(=O)c2ccccc12)C(=O)Nc1ncc(Cl)cc1Cl` (stereo unspecified) gave PP1 inh 1.6, PREPL inh -1.4, TMEM16A inh inactive, DNA FID counter 4.4, TMEM16A act inactive and PP5 inh 2.5.
`Cc1ccc2sc(N(CCCN(C)C)C(=O)c3ccc(S(=O)(=O)N(C)C)cc3)nc2c1C` gave PP1 inh -0.5, PREPL inh -10.7, TMEM16A inh inactive, DNA FID counter 14.0, TMEM16A act inactive and PP5 inh 0.4.
Cc1ccc(-c2cc(C(=O)N/N=C/c3c[nH]c4ccccc34)[nH]n2)cc1 was read as DNA FID counter 7.2 and TMEM16A act -5.44*.
COc1ccc(-c2csc(NC(=O)CSc3nc4ccccc4c(=O)[nH]3)n2)cc1 was read as PP1 inh 17.0*, PREPL inh -32.4, TMEM16A inh inactive, DNA FID counter -11.4, TMEM16A act inactive and PP5 inh 2.6.
COc1ccc(N2CCN(C(=O)COC(=O)c3ccccc3OCc3ccc(F)cc3)CC2)cc1 was read as PP1 inh -1.8, PREPL inh 15.3, TMEM16A inh inactive, TMEM16A act inactive and PP5 inh 2.0.
`CCOC(=O)c1cnc2ccc(OCC)cc2c1NCc1ccccc1` gave PP1 inh 3.8, PREPL inh 11.5, TMEM16A inh 100*, DNA FID counter 3.3, TMEM16A act inactive and PP5 inh 2.7.
`CC(C)(C)n1ncc2c(=O)n(CC(=O)NCc3ccccc3Cl)cnc21` gave PP1 inh -5.0, PREPL inh -0.9, TMEM16A inh inactive, DNA FID counter -6.6, TMEM16A act -21.6* and PP5 inh 5.2.
Screening CN(C(=O)COC(=O)Cn1cnc2ccccc21)C1CCCCC1 returned PREPL inh -0.7 and TMEM16A act inactive.
For CCOC(=O)c1[nH]c2ccc(OC)cc2c1NC(=S)N1CCN(c2ccccc2)CC1 the results were PP1 inh -3.2, PREPL inh 57.5*, TMEM16A inh inactive, DNA FID counter -10.1, TMEM16A act inactive and PP5 inh 2.5.
Screening CCCNC(=O)Nc1ccc(NC(C)=O)cc1 returned PP1 inh -2.0, PREPL inh -1.4, TMEM16A inh inactive, DNA FID counter -1.8, TMEM16A act inactive and PP5 inh -2.9.
C=C1C[C@H]2[C@@H]3C=C(C)C4=CC(=O)CC[C@]4(C)[C@H]3CC[C@]2(C)[C@@]1(OC(C)=O)C(C)=O was read as PP1 inh 1.5, PREPL inh 3.8, TMEM16A inh 100*, TMEM16A act inactive and PP5 inh 1.3.
`O=[N+]([O-])c1ccccc1S(=O)(=O)NCCSCc1ccco1` gave PP1 inh 17.3*, PREPL inh 4.8, TMEM16A act inactive and PP5 inh 3.9.
Screening Cc1ccccc1CC(=O)N1CC(C)OC(C)C1 (stereo unspecified) returned PP1 inh -4.0, PREPL inh 4.9, TMEM16A inh inactive, DNA FID counter -5.4, TMEM16A act inactive and PP5 inh -2.6.
`C=CCNc1ncnc2c1[nH]c1ccccc12` gave PP1 inh 3.3, PREPL inh 4.9, TMEM16A inh inactive, DNA FID counter 7.7, TMEM16A act inactive and PP5 inh -0.5.
Screening C#CCOCCOCCOCCNc1nc(N2CCN(C(=O)C(Cc3ccc(O)cc3)n3cc(C(N)C(C)CC)nn3)CC2)nc(N2CCN(C(=O)C(Cc3ccc(O)cc3)n3cc(C(N)C(C)CC)nn3)CC2)n1 (stereo unspecified) returned PP1 inh 2.7, PREPL inh 21.2, TMEM16A inh inactive, DNA FID counter 39.6*, TMEM16A act inactive and PP5 inh -0.1.
Screening CCCCCOc1ccc(Br)cc1/C(C)=N/NC1=NCCN1 returned PP1 inh 17.2*, PREPL inh 6.0, TMEM16A inh inactive, DNA FID counter 15.6, TMEM16A act inactive and PP5 inh 3.1.
